A selection: hits, their analogues and other compounds. The true share with any hit is near 2.2%.
IEC-6 tox: cytotoxicity in IEC-6 intestinal epithelial cells, primary screen, cytotoxicity control for KLF5 inhibitor project, cell-based, luminescence | IEC-6 cytotoxicity, luminescence viability | inhibition, % at 5 µM | 0.78% of 290,000 active | AID 1825, 2009; in the data active = inhibition above about 22%;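 note: 0% = plate median of test compound wells and 100% = cytotoxic reference compound wells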
APP transl inh: inhibitors of APP translation via 5'UTR reporter, primary screen, APP 5'UTR luciferase, SH-SY5Y cells | SH-SY5Y APP 5'UTR-luciferase reporter, luminescence | inhibition, % at 2 µM | 0.82% of 190,000 active | AID 1285, 2008;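 active = inhibition above a set limit, derived from the sample mean plus 3 SD, cut at about 45% in these data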
BaF3 parental: parental Ba/F3 cell viability inhibition, counter-screen for JAK2V617F inhibitor project, murine pro-B, CellTiter-Glo luminescence; CellTiter-Glo ATP luminescence; inhibition, % at 5.6 µM; 1.1% of 220,000 active; AID 1486, 2009;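 active = inhibition above a per-campaign cutoff, the mean inhibition of all tested compounds plus 3 SD, cut at about 27% in these data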;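 note: 0% = DMSO wells and 100% = JAK Inhibitor I control wells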
aSyn UTR inh: MLPCN primary screen, SNCA 5' untranslated region. alpha-synuclein 5'UTR reporter, inhibitor activity. inhibition, % (tested at 7.5 µM). 0.82% of 300,000 active. AID 1813, 2009; in the data active = inhibition above about 60%;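 note: H4 neuroglioblastoma cells stably carrying SNCA 5'UTR luciferase fusion; 0% = DMSO wells and 100% = positive control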
KLF5 inh: KLF5 expression inhibitors, primary screen, DLD-1 cells, luminescence; AID 1700, 2009; 0.23% of 290,000 active; inhibition, % at 5 µM; DLD-1 KLF5 promoter-luciferase reporter;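 active = inhibition above a per-plate limit of that plate's mean compound inhibition plus 3 SD, cut at about 60% in these data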;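 note: 0% = DMSO wells and 100% = LY294002 at 200 µM; higher means less KLF5 promoter-driven luciferase light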
Ba/F3 V617F tox: reduced viability of JAK2V617F-dependent Ba/F3 cells, primary screen, JAK2V617F inhibitor project, cell-based, Ba/F3 EpoR-JAK2V617F, luminescence | ATP luminescence | inhibition, % at 5.6 µM | 1.1% of 220,000 active | AID 1446, 2008;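 active = inhibition above the campaign mean plus 3 SD over all tested compounds, cut at about 24% in these data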;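 note: cytokine-independent growth of Ba/F3 cells driven by EpoR plus mutant JAK2; 0% = DMSO-treated cells and 100% = JAK inhibitor I control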
An asterisk follows results filed as active; x = no result given.

SMILES	IEC-6 tox	APP transl inh	BaF3 parental	aSyn UTR inh	KLF5 inh	Ba/F3 V617F tox
CCCn1c2c(c(O)c(C(=O)Nc3nc4ccccc4s3)c1=O)CCCC2	5	-6	81*	-17	-21	5
Cc1ccc(-c2cnn(-c3ccccc3)c2N)cc1	10	x	x	-69	-17	x
O=C(CN1CCC(NC(=O)c2cccc(F)c2)CC1)Nc1ccc(Br)cc1	12	x	x	68*	-9	x
O=C(CCc1c[nH]c2ccccc12)NCCc1ccc(O)cc1	3	x	x	-4	-2	x
COc1ccc2oc(=O)c(C(=O)OCc3ccccc3)cc2c1	-2	x	x	-32	-18	x
Clc1ccc(Cn2ncc3c(NCc4ccco4)ncnc32)c(Cl)c1	28*	9	15	29	12	6
CC(C)C/C(O)=C/c1nc2cc(Cl)ccc2oc1=O	1	9	3	-24	4	7
N#C/C(=C\c1c(N2CCCCC2)nc2ccccn2c1=O)S(=O)(=O)c1ccccc1	-2	x	-3	7	6	-5
CCCN(CCC)C1=CC(=[N+]2CCCC2)CC(C)(C)C1	20	-2	72*	6	-9	88*
CC(C)/C=C1\CC/C(=C\c2cccnc2)C1=O	-4	19	5	-62	-35	-2
O=C(O)CC1c2ccccc2C=Cc2ccccc21	x	x	x	16	x	x
Cc1nc(Nc2nc3c(c(=O)[nH]2)CCC3)nc2ccccc12	x	x	x	126*	x	x
COc1cccc(C2/C(=C(/O)c3ccc4c(c3)CC(C)O4)C(=O)C(=O)N2CC2CCCO2)c1 (centres undefined)	0	x	x	x	-32	x
N#C/C(=N\Nc1cccc(C(F)(F)F)c1)C(=O)c1ccsc1	16	x	32*	-109	-62	18
COCCCN1C(=O)c2ccc(C(=O)OCC(=O)N3CCN(c4ccccc4)CC3)cc2C1=O	x	x	x	16	x	x
O=C(CCc1ccc(S(=O)(=O)NCCc2ccccc2)cc1)Nc1ccc2c(c1)OCCO2	0	75*	5	17	-12	0
CN1c2cccc3cccc(c23)N(C)C1(C)C	5	3	58*	11	-1	27*
CC(=O)NC(c1ccccc1)c1cc([N+](=O)[O-])c2cccnc2c1O (centres undefined)	-6	-21	10	-18	-20	3
CN(C)c1nc(C=C(C#N)C#N)c(Cl)n1-c1ccc(F)cc1	-1	4	2	16	0	4
O=C(NNc1c2ccccc2nc2ccccc12)c1ccc(O)cc1	4	6	65*	-14	-6	49*
C#CCN1c2ccccc2Sc2cccnc21	0	x	x	8	13	x
Cc1ccc(S(=O)(=O)N2CCN(C(=O)CSC3CCCC3)CC2)c(C)c1	4	0	94*	23	10	5
CCNC(=S)N=Nc1c(O)[nH]c2ccc(C(C)C)cc12	1	6	7	63*	-11	1
CC1=NN(c2ccc(C)c(C)c2)C(=O)/C1=C\C=C\c1ccc([N+](=O)[O-])o1	-5	95*	0	78*	1	-2
COc1cc(OC)c2cc(C(=O)N/N=C/c3cccc(OC)c3O)[nH]c2c1	3	x	-3	47	39	0
SMILES	IEC-6 tox	APP transl inh	BaF3 parental	aSyn UTR inh	KLF5 inh	Ba/F3 V617F tox
CCOc1ccc(Cl)cc1S(=O)(=O)n1cnc2ccccc21	8	11	6	-3	-20	0
O=C1C=C(N2CCOCC2)c2ccccc2C1=O	-7	x	x	114*	-17	x
C=C(C)CN(CC)C(=O)CN1C(=O)NC(C)(c2ccc3ccccc3c2)C1=O (centres undefined)	4	x	x	8	-34	x
COc1ccc(C)cc1NS(=O)(=O)c1ccc(NC(=O)CN(c2cc([N+](=O)[O-])ccc2C)S(C)(=O)=O)cc1	7	59*	9	114*	7	6
CCCNC(=O)CCn1nc(-c2ccc(Cl)cc2)c2ccccc2c1=O	6	x	4	82*	9	5
O=C(Nc1ccc(Br)cc1)c1cccc(-n2cnnn2)c1	-1	x	x	-18	-28	x
COc1cc(C(=O)Nc2ccccn2)cc(OC)c1OC	-1	-8	3	-3	-21	-1
Cc1nn(-c2ccc(Cl)cc2)c(NC(=O)C(C)C)c(-c2ccccc2)c1=O	-4	x	-1	-32	-9	0
O=C1CC(c2cccnc2)c2cc3c(cc2N1)OCCO3 (centres undefined)	7	-8	12	37	-2	6
C=CCN1CN(Cc2ccco2)CNC1=S	-3	62*	3	9	-8	-3
CCn1c(=O)c2c(nc3n2CC(C)CN3CCc2ccccc2)n(C)c1=O (centres undefined)	3	-2	12	13	-9	6
Cc1ccc(O)c(/C=N/NC(=O)C2=NNC(c3ccccc3)(c3ccccc3)C2)c1	-3	78*	4	x	8	-4
COc1cccc(C(=O)N2CCC(n3nccc3NC(=O)C(OC)c3ccccc3)CC2)c1 (centres undefined)	9	x	x	9	1	x
Cc1onc(-c2ccccc2)c1C(=O)NC(=S)NNC(=O)c1ccc(O)cc1O	-5	27	72*	64*	56	98*
O=C(/C=C/c1ccccc1)c1ccc2c(c1)OCCCCO2	1	-147	0	-198	-80	0
O=c1[nH]c2ccccc2nc1-c1ccccc1	11	x	2	-73	-48	5
Cn1nc(CC(=O)Nc2ccc3c(c2)OCCO3)c2ccccc2c1=O	8	5	53*	16	18	48*
Cc1cc(-c2cccs2)c(C#N)c(=S)[nH]1	-3	x	63*	2	-1	20
Cc1ccc2nc(N(CCCN(C)C)C(=O)c3ccco3)sc2c1	2	-28	8	-48	-49	5
COc1cc(NC(=O)Cn2ncc(Cl)c(Cl)c2=O)c(C)cc1[N+](=O)[O-]	3	95*	73*	121*	-6	74*
O=C(c1ccccc1)N1CCSc2sccc2C1=O	2	28	-1	97*	10	2
CS(=O)(=O)Nc1ccc(S(=O)(=O)N2CCCC2)cc1	7	-4	90*	15	-6	0
CC(=O)c1ccc(-n2cc(-c3ccc(C(C)(C)C)cc3)[n+]3c2SCCC3)cc1	5	-19	62*	-14	-4	55*
Cc1ccc(NC(=O)c2cccs2)cc1	-1	-75	4	-145	-92	-1
C=CCN=c1scc(-c2ccccc2)n1/N=C/c1ccccn1	31*	-99	57*	-68	-67	53*
Cn1nc(CC(=O)Nc2ccc(N3CCN(C(=O)OC(C)(C)C)CC3)cc2)c2ccccc2c1=O	11	10	60*	77*	11	50*
CC(C)OCCCNc1ncnc2c1[nH]c1ccccc12	9	1	52*	-178	-10	40*

Bioassay records deposited in PubChem by several laboratories.
